# Compound activity deposited in PubChem by National Center for Advancing Translational Sciences (NCATS).
# NPC1 prom act: qHTS Assay for NPC1 Promoter Activators | Huh7 NPC1 promoter luciferase reporter, 24 h | 320,000 compounds, 2.4% hits | Potency, µM (doses to about 9.22 µM), inactives show top-dose activation, most hits filed as activators | AID 485313, 2010; note: % of control where 0% means no effect; nearly all actives have a fitted effect of over 60% in size
#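 Stably transfected Huh7 (NPC1 promoter→luciferase), 1500 cells/well in Opti-MEM + 10% FBS, 2 h settle, then compound 24 h at 37 °C. Luminescence after 10 min with Amplite reagent.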
# SMN2 splice enh: qHTS Assay for Enhancers of SMN2 Splice Variant Expression; HEK293 SMN2-luciferase splicing reporter, luminescence, 30-36 h; Potency, µM (highest dose often 46.1 µM), inactives show top-dose activity change, positive = activation, most hits filed as activators; 210,000 compounds, 2.8% hits; AID 1458, 2008; note: % of control where 0% means no effect; nearly all actives have a fitted effect of over 55% in size
#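 HEK293 cells carry an SMN2 […]–luciferase reporter in which exon 7 inclusion puts luciferase in frame. Cells were plated 10-12 h before compound addition, then incubated 30-36 h at 37C. ONE-Glo luminescence was read; sodium butyrate at 4.5 mM final served as control.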
# ELG1 genotoxic: qHTS screen for small molecules that induce genotoxicity in human embryonic kidney (HEK293T) cells expressing luciferase-tagged ELG1 | Potency, µM (doses to about 46 µM), without a hit: top-dose activity change, positive = activation, actives largely listed as activators | 330,000 compounds, 1.3% hits | HEK293T ELG1-luciferase reporter, luminescence, 16 h; note: % of control where 0% means no effect; nearly all actives have a fitted effect of over 60% in size
#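 Screening used a luciferase reporter fused to human ELG1 in HEK293T cells. Luminescence was read on a CCD plate imager after 16 hr exposure and 30 min ONE-Glo incubation.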
# ELG1 repair inh: qHTS screen for small molecules that inhibit ELG1-dependent DNA repair in human embryonic kidney (HEK293T) cells expressing luciferase-tagged ELG1; Potency, µM (top dose mostly 46.1 µM), without a hit: at the top dose activity change, negative = inhibition, usual class: inhibitors; 330,000 compounds, 2.3% hits; HEK293T ELG1-luciferase reporter, luminescence, 16 h; DNA damage induced by 5-fluorouridine; note: % is set by controls: 0 for no effect and ±100 for the full control effect; nearly all actives have a fitted effect of over 55% in size
#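 HEK293T cells expressing luciferase-tagged ELG1 (2,000/well) received 5-Fluorouridine plus compound or DMSO for 16 hr at 37 °C. Luciferase was read by ONE-Glo luminescence after 30 min at room temperature.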
# FLuc modulator: qHTS profiling assay for firefly luciferase inhibitor/activator using purifed enzyme and Km concentrations of substrates (counterscreen for miR-21 project); Luciferin 4-monooxygenase (Photinus pyralis), P08659; purified FLuc, Km substrates, luminescence inhibition; Potency, µM (series often up to 57.5 µM), inactives show top-dose activity change, negative = inhibition, usual class: inhibitors; 360,000 compounds, 6.9% hits; AID 588342, 2011;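 note: plate controls were vehicle for no effect and reference inhibitor for full effect; nearly all actives have a fitted effect of over 55% in size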
# Target sequence (P08659 whole entry, looked up): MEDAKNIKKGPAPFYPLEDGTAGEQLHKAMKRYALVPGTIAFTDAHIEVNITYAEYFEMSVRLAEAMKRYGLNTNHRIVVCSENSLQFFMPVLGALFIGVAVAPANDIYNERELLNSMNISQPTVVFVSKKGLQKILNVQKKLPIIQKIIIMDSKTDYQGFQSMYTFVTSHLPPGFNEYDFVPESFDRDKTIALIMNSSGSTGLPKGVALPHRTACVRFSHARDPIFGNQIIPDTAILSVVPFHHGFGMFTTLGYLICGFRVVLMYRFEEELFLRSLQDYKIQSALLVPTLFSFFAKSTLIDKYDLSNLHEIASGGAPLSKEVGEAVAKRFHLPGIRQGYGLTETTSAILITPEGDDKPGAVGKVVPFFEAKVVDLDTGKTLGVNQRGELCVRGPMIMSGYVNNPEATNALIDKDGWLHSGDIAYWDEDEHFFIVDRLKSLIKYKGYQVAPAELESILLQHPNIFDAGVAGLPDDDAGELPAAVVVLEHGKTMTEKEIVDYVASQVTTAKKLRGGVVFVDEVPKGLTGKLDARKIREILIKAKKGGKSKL
#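 Purified P. pyralis luciferase, 10 nM final, with Km-level 10 uM D-luciferin and 10 uM ATP in 50 mM Tris acetate pH 7.5, 10 mM Mg acetate, 0.01% Tween-20, 0.05% BSA; 6-point qHTS titration about 60 µM downward; luminescence read.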
# Rab9 prom act: qHTS Assay for Rab9 Promoter Activators; Huh7 Rab9 promoter-luciferase reporter, luminescence, 24 h; Potency, µM (titrated, usually from 9.22 µM), without a hit: top-dose activation, negative = inhibition, most hits filed as activators; 320,000 compounds, 2.8% hits; AID 485297, 2010; note: % of control where 0% means no effect; nearly all actives have a fitted effect of over 60% in size
#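 Luminescence from Amplite-detected luciferase (10 minutes, ambient) reports Rab9 promoter activation. Before that, stable Rab9-luciferase Huh7 cells (1500/well, reduced-serum OP-MEM I plus 10% FBS) were exposed to compound for 24 hours at 37C.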
# Starred values were filed as active, the others as inactive; ? = inconclusive; . = no result given. Sampled rows, rich in hits. Any-hit rate of the full collection: about 9.2%. Calls come from the whole dose curve; as a rule, active = well fitted curve in the direction sought with a large enough effect; inconclusive = small, poorly fitted or top-dose-only effect, or another doubt; inactive = no such curve, though single readings can be large; an effect the other way counts as inactive or inconclusive. Potency is the fitted concentration of half-maximal effect.
SMILES,NPC1 prom act,SMN2 splice enh,ELG1 genotoxic,ELG1 repair inh,FLuc modulator,Rab9 prom act
Cc1ccc(C(=O)N/N=C\c2ccncc2)s1,21%,.,?,?,?,22%
C=CCn1cnc2c(c1=O)c1nc3ccccc3nc1n2/N=C/c1cccc(OC)c1OC,1%,0%,-16%,3.3µM*,-5%,-3%
COC(=O)c1cc(C(=O)c2ccc(C(C)(C)C)cc2)c[nH]1,13%,15%,?,21%,19µM*,28%
O=C(CCNS(=O)(=O)c1ccccc1C(F)(F)F)N1CCN(S(=O)(=O)c2cccc(F)c2)CC1,-3%,.,-8%,-3%,0%,1%
COc1ccccc1C(=O)Nc1ccccn1,2.5µM*,22µM*,13µM*,?,7.6µM*,?
Cc1cccc(S(=O)Cc2ccc(C(=O)NC3CCCCCC3)o2)c1 (centres undefined),.,.,.,.,-3%,.
COc1cc(CNCCSc2nnnn2C)ccc1OCc1ccccc1C,.,-18%,.,.,-2%,.
CN1CCS/C1=C/C=C1\SC(=S)N(CC(=O)O)C1=O,0%,.,-1%,14%,15µM*,-2%
Cc1cccc(-c2cc3nc(C)c(C)c(NCCCn4ccnc4)n3n2)c1,3%,.,-10%,?,15µM*,1%
Cc1oc2cc(O)ccc2c(=O)c1-c1cnn(-c2ccccc2)c1,-2%,-9%,-1%,17%,?,-2%
O=C1C2C3C=CC(C4CC34)C2C(=O)N1/N=C/c1c[nH]c2ccccc12 (centres undefined),4µM*,.,17%,?,1.9µM*,2µM*
Cc1cc(C)cc(NC(=O)CCN2C(=O)c3ccccc3Sc3ncccc32)c1,.,.,.,.,-5%,.
CCCCN(CC)CCCNC(=O)C1CCN(c2nc3ccc(CC)cc3s2)CC1,.,-52%,.,.,19µM*,.
Cc1cccnc1Nc1nc(-c2ccc(O)cc2)cs1,?,25µM*,?,?,6.7µM*,3.5µM*
COC(=O)c1cc(NC(=O)c2cc3ccccc3o2)cc(C(=O)OC)c1,-4%,.,-8%,?,?,10%
O=C(NCc1ccco1)c1cc(-c2ccco2)on1,?,1%,?,?,?,?
O=[N+]([O-])c1cccc(/C=N/Nc2ccccn2)c1,?,11µM*,?,?,3µM*,4µM*
CC(C)(C)c1cc(Br)ccc1OCC(=O)Nc1ncn[nH]1,-4%,-23%,2%,12%,0%,-4%
O=C(Nc1nc2n(n1)C(c1ccc(F)cc1)C=C(c1ccc(Cl)cc1)N2)c1ccc([N+](=O)[O-])cc1 (centres undefined),.,.,.,.,-1%,.
CC(=O)COc1ccc2c3c(c(=O)oc2c1)CCCC3,3%,-19%,29%,?,-2%,-3%
O=C(N/N=C\c1ccc(S(=O)(=O)O)o1)c1ccc2c(c1)OCO2,2%,.,-2%,-1%,?,-4%
CCOc1ccc(NS(=O)(=O)c2ccc(C(=O)N(C)Cc3cccc(OC)c3OC)cc2)cc1,2%,.,-12%,16µM*,-1%,-8%
N/C(=N\OC(=O)c1cccs1)c1ccc(Cl)cc1,27%,.,?,?,4.8µM*,?
CCn1c(C(=O)NCc2ccccc2)cc2sc(Cl)cc21,.,25%,.,.,?,.
Cc1cccc(CN2C(=O)c3ccccc3Sc3ccc(C(=O)N4CCCC4)cc32)c1,.,.,.,.,-10%,.
SMILES,NPC1 prom act,SMN2 splice enh,ELG1 genotoxic,ELG1 repair inh,FLuc modulator,Rab9 prom act
COCCNC(=O)Cn1cc(/C=C(\C#N)C(=O)NC2CCCC2)c2ccccc21,2%,.,0%,-10%,?,4%
O=C(c1cnccn1)N1CCC2(CC1)CN(c1cccc(-c3ccccc3)c1)C2,.,-44%,.,.,.,.
Cc1[nH]c2ccccc2c1C(=O)COc1ccccc1F,16%,.,13%,?,21µM*,22%
O=C(N/N=C\c1ccncc1)c1ccc(Cl)s1,14%,.,15%,20%,17µM*,4%
CCC1CCCCN1CCCNC(=O)c1c(C)oc2ncn(CC(C)C)c(=O)c12 (centres undefined),.,.,.,.,-4%,.
COc1ccccc1C(=O)N/N=C/C(C)=C/c1ccccc1,?,.,14%,?,9.5µM*,15%
COc1ccccc1-c1c(C)nn2c(C(F)(F)F)cc(-c3ccccc3)nc12,.,2%,.,.,-1%,.
COc1cc(OC)cc(C(=O)Nc2cccc3cccnc23)c1,-5%,.,-6%,-22%,?,-5%
CC(=O)c1c(C)[nH]c(-c2ccccc2)c1C,2%,?,?,15%,?,-5%
COc1ccc(NC(=O)c2cccc(N3C(=O)C4C5C=CC(C6CC56)C4C3=O)c2)cc1 (centres undefined),-3%,.,-23%,23µM*,5%,-4%
c1cnc(SCCOc2cccc3ccccc23)nc1,?,22%,12µM*,?,7.6µM*,2.2µM*
COc1ccccc1NC(=O)c1c(-c2ccc(C)cc2)nnc2ccccc12,.,.,.,.,-16%,.
CS(=O)(=O)N1CCc2cc(-c3csc(NC(=O)Cc4cccs4)n3)ccc21,-20%,.,-22%,5.8µM*,?,-18%
CC1=C(c2ccc(C(C)C)cc2)S(=O)(=O)NC1=NCc1ccccc1Br,.,.,.,.,-1%,.
Cc1ccc(NC(=O)/C=C/c2cccc(C(F)(F)F)c2)cc1,-3%,.,-2%,-6%,?,7%
Cc1ccc(-c2nc3ccccc3[nH]2)cn1,?,.,?,?,15µM*,?
NC(=O)c1ccc(-c2noc(-c3cccc(Cl)c3)n2)cc1,2.5µM*,.,?,?,?,?
CC(=O)Oc1ccc(N(C(C)=O)S(=O)(=O)c2ccc(C)cc2C)c2ccccc12,-1%,.,-11%,?,-2%,10%
Cc1cc(C=C(C#N)C#N)c(C)n1-c1ccccc1,?,-9%,6%,?,4.8µM*,?
Cc1ccc2c(c1)N(C(=O)N1CCC(C(=O)NCCc3ccc(Cl)cc3)CC1)CC(C)O2 (centres undefined),.,.,.,.,-3%,.
CC(=O)c1sc(NC(=O)c2cccs2)nc1C,29%,.,14%,?,9.5µM*,?
